Bioassay records from PubChem.
MCF10A rerep: A quantitative high throughput screen for small molecules that induce DNA re-replication in MCF 10a normal breast cells | Potency, µM (series often up to 46.1 µM), for the others: at the highest dose activity, positive = re-replication, hits mostly activators | hit rate 2.9% among 350,000 | AID 624296, 2012 | MCF 10A DNA re-replication, Hoechst nuclear intensity, 48 h; further: potency means the concentration at half of the fitted maximal effect; % of control where 0% means no effect; nearly all actives have a fitted effect of over 50% in size
RORg inh: qHTS for inhibitors of ROR gamma transcriptional activity. hit rate 5.4% among 310,000. Potency, µM (highest dose often 53.6 µM), without a hit: top-dose activity change, negative = inhibition, usual class: inhibitors. Drosophila S2 Gal4-RORgamma UAS-luciferase reporter, 20 h; further: potency means the concentration at half of the fitted maximal effect; on the % scale 0 is the no-effect control and ±100 the full control effect; nearly all actives have a fitted effect of over 60% in size
Target sequence (P51450 whole entry, looked up, the tested form may be a part): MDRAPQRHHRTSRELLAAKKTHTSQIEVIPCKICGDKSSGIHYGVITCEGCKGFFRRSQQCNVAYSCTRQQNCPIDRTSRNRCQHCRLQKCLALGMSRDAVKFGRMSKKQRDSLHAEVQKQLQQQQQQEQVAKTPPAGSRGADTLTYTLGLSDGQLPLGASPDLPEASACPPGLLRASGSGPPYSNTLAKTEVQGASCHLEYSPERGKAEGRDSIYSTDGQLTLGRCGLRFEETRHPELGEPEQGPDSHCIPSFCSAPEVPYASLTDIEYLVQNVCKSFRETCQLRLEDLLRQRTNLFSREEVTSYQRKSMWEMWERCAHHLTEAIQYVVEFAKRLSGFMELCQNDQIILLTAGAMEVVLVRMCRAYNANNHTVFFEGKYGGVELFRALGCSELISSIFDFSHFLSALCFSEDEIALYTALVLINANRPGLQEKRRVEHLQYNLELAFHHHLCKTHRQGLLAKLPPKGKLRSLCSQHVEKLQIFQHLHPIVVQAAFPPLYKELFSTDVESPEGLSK
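Luminescence from a UAS-regulated Photinus luciferase reporter in stably transfected Drosophila Schneider cells is measured; decreased signal marks ROR gamma inhibition. Fusion expression is induced by 700 uM copper sulfate for 20 hr.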
Giardia killer: Small Molecules that selectively kill Giardia lamblia: qHTS. activity change, % at 7.66 µM, hits read low. Giardia lamblia trophozoite viability. hit rate 0.15% among 340,000; in the data active means activity change below about -80%; inconclusive means between about -30% and that limit;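 further: parasites exposed to compound for two days anaerobically before the ATP read; on the % scale 0 is the no-effect control and ±100 the full control effect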
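Compounds were tested on trophozoites seeded at 100 cells/well and held 48 hrs at 37 deg C anaerobically. An ATP-based luminescent kit measured the remaining live cells.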
SW480 rerep: A quantitative high throughput screen for small molecules that induce DNA re-replication in SW480 colon adenocarcinoma cells. SW480 DNA re-replication, Hoechst DNA content imaging, 48 h. Potency, µM (doses to about 46.1 µM), for the others: top-dose re-replication activation, hits mostly activators. hit rate 1.8% among 340,000; further: potency means the concentration at half of the fitted maximal effect; % of control where 0% means no effect; nearly all actives have a fitted effect of over 55% in size
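Hoechst fluorescence of nuclei (405 nm excitation, 500-530 nm emission) measured by plate-scanning imager after 48 hr compound exposure at 37 C; re-replication scored as increased number of nuclei with elevated intensity.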
BCR signal inh: qHTS Assay to Find Inhibitors of Chronic Active B-Cell Receptor Signaling. ABC-DLBCL IkBa-CBG/CBR reporter, luminescence ratio, 4 h. Potency, µM (series often up to 46.1 µM), without a hit: top-dose activity change, negative = inhibition, actives largely listed as inhibitors. hit rate 0.05% among 340,000. AID 493014, 2011; active means well fitted inhibition curve with a large enough effect in the signal ratio, with a control signal flat, not every such curve was filed as active; inconclusive means small, poorly fitted or top-dose-only effect, or effect the other way, or a change in a side signal; the % refers to the signal ratio;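 further: potency means the concentration at half of the fitted maximal effect; plate controls were basal doxycycline-induced cells for no effect and cells given 10 µM MG132 for full effect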
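Concentration-response series (up to 46 uM) were applied to TMD8 dual-reporter cells for 4 h at 37C with doxycycline. Green/red ratio, after filter-overlap correction, defined %Activity; red signal alone was normalised to basal cells and zero luminescence.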
Gal4-VP16 FLuc: VP16 counterscreen qHTS for inhibitors of ROR gamma transcriptional activity. hit rate 3.5% among 310,000. Drosophila S2 Gal4-VP16 UAS-luciferase, luminescence, 20 h. AID 2546, 2010. Potency, µM (top dose mostly 53.6 µM), without a hit: at the top dose activity, negative = inhibition, actives largely listed as inhibitors;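 further: Gal4-VP16 expression switched on by copper sulfate through the metallothionein promoter; potency means the concentration at half of the fitted maximal effect; on the % scale 0 is the no-effect control and ±100 the full control effect; nearly all actives have a fitted effect of over 50% in size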
An asterisk follows results filed as active; ? = inconclusive; . = no result given; [ ] = remark or other dose. Hits are enriched below; roughly 8.3% of the tested compounds scored in any of these assays. Unless noted, the call rests on the fitted dose curve; in most records, active means well fitted curve in the direction sought with a large enough effect; inconclusive means small, poorly fitted or top-dose-only effect, or another doubt; inactive means no such curve, though single readings can be large; an effect the other way counts as inactive or inconclusive.

SMILES	MCF10A rerep	RORg inh	Giardia killer	SW480 rerep	BCR signal inh	Gal4-VP16 FLuc
COc1ccccc1[C@@H]1C(c2cccc(Cl)c2)=NN(c2ccc(Br)cc2)[C@H]1C(=O)N1CCOC1=O	?	-1%[40.7 µM]	-11	3.3µM*	0%	-4%[40.7 µM]
COc1ccc2c(c1)C(=O)N1[C@H]3c4cc(Cl)ccc4OC[C@@H]3[C@H](c3ccccc3)[C@]1(C)C(=O)N2	?	.	11	9.2µM*	?	.
Cc1c(C(=O)NCc2n[nH]c(=S)n2-c2ccc(F)cc2)cccc1[N+](=O)[O-]	10%	-26%	-3	97%[1.84 µM]	16%	-9%
CCn1cc(CN2CCC(C(=O)Nc3ccc(Oc4cccnc4)cc3)CC2)cn1	-2%	-18%	4	-6%	0%	0%
CCC(C)NC(=O)c1ccc2nc(-c3ccco3)c(-c3ccco3)nc2c1 (centres undefined)	.	.	-9	.	.	.
CC(=O)OC[C@H]1O[C@@H](O/N=C2/[C@H]3O[C@@H]3[C@@H](O)[C@H]3[C@H]2CCn2c(=O)n(-c4ccccc4)c(=O)n23)[C@H](OC(C)=O)[C@@H](OC(C)=O)[C@@H]1OC(C)=O	.	8%[10 µM]	.	.	.	-1%[10 µM]
O=S(=O)(/N=C(/Sc1ccccc1)c1ccccc1)c1ccc(Cl)cc1	.	.	3	.	.	.
CCOc1ncccc1C(=O)NCc1ccccc1Cl	0.92µM*	-1%	3	?	2%	-16%
Cc1c(CCNC(=O)c2ccc(C(C)(C)C)cc2)sc2nc(-c3ccc(F)cc3)nn12	.	.	.	.	-3%	.
COC(=O)c1ccc(N=c2sc(C(=O)OC)cc(=O)n2C)cc1	?	5%	-6	-1%	-3%	-1%
Cc1cccc(Nc2nnc(SC/C(O)=C(\C#N)c3nc4ccccc4[nH]3)s2)c1C	13µM*	?	-3	?	14%	-11%
CCCCC(=O)Nc1ccc(C(=O)NCCc2ccc(S(N)(=O)=O)cc2)cc1	2%	0%	-14	-6%	1%	7%
O=C(N/N=C/c1cc(Br)ccc1O)Nc1ccccc1	?	2.5µM*	-16	?	0%	11µM*
CCCNC(=S)N1CCC(C(=O)c2ccc(Cl)cc2)CC1	0%	-11%[1.91 µM]	22	7.3µM*	-13%	-2%
CCOCCCNC(=S)N1CCC(C(=O)c2ccc3c(c2)OCCO3)CC1	0%	-11%	-21	18%	?	-13%
O=C(Nc1ccc2ccccc2c1)c1cc(F)c(F)cc1Cl	0%	?	-7	21%	0%	-1%
CCNC(=S)N1CCN=C1Nc1nc(C)cc(C)n1	-4%	18µM*	0	-4%	-7%	9%
Cc1ccc(C(=O)NC(=S)NNC(=O)c2cccc([N+](=O)[O-])c2)cc1	-4%	4.5µM*	0	2%	1%	7.1µM*
COCC(C)n1c(C)cc(C(=O)COC(=O)c2cccn2C)c1C (centres undefined)	23%	.	16	-24%	4%	.
CC(=O)Nc1ccc(NC(=O)C(C)OC(=O)/C=C/c2cn(-c3ccccc3)nc2-c2cccnc2)cc1 (centres undefined)	?	13µM*	0	-3%	1%	?
Cc1ccc(-n2cc(-c3ccccc3)c3c(N4CCOCC4)ncnc32)cc1	18µM*	0%	-7	?	21%	1%
O=C(CN(Cc1ccccc1)S(=O)(=O)c1ccccc1)N/N=C/c1ccc2c(c1)OCO2	-4%	37%	-6	2%	?	0.89µM*
COc1ccc(CNC(=O)COC(=O)c2[nH]c(C)c(C(C)=O)c2C)cc1OC	2%	.	1	-12%	-1%	.
Fc1ccc(Cn2cc(C(=S)N3CCOCC3)c3ccccc32)cc1	-16%	8.9µM*	4	3%	0%	?
O=c1c2ccccc2[nH]c(=S)n1Cc1cccs1	11%	1.6µM*	-7	5%	4%	3.2µM*
Cc1cc(C)nc(/N=C(\N)N(Cc2ccccc2)Cc2ccccc2)n1	10%	11µM*	-4	-90%	-1%	-9%
Cc1[nH]c2ccccc2c1C(=O)C(=O)NC1CC1	3%	-29%	-20	-6%	?	-15%
COc1ccc(OC)c(NC(=O)C(C#N)=Cc2ccco2)c1	5%	.	31	-3%	.	.
O=c1c(Cc2c(F)cccc2Cl)c(O)ccn1C1CCCCCC1	0.18µM*	11%	9	-32%	4%	2%
COc1ccc(OCc2cc(C(=O)N3CCCC(O)C3)no2)c2ccccc12 (centres undefined)	?	20%	-11	-1%	-5%	3%
